Compound activity as filed in PubChem.
Hits are enriched below; roughly 10% of the tested compounds scored in any of these assays.
Sfp PPTase inh: qHTS Assay for Inhibitors of Bacillus subtilis Sfp phosphopantetheinyl transferase (PPTase); Potency, µM, inactives show largest response in the series, negative = inhibition, usual class: inhibitors; hit rate 3.5% among 310,000; Biochemical Sfp PPTase activity, qHTS;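 note: the enzyme is Sfp with the accession as filed and its product quenches rhodamine fluorescence; potency is the fitted concentration of half-maximal effect; 0% = enzyme reaction without inhibitor and -100% = no enzyme wells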
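Reaction rates are the 30-min fluorescence difference (ex 525, em 598 nm) in wells containing 15 nM Sfp, 5 uM rhodamine-CoA and 12.5 uM BHQ-2-YbbR at pH 7.6 with 10 mM MgCl2.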
G9a block: qHTS Assay for Inhibitors of Histone Lysine Methyltransferase G9a; hit rate 8.8% among 350,000; Potency, µM (highest dose often 102 µM), for the others: at the top dose activity, negative = inhibition, actives largely listed as inhibitors; G9a H3K9 monomethylation, AlphaScreen, 2 h; Histone-lysine N-methyltransferase EHMT2 (Homo sapiens), Q96KQ7; note: potency is the fitted concentration of half-maximal effect; nearly all actives have a fitted effect of over 75% in size
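Readings reflect AlphaScreen signal from monomethyl-H3K9 antibody detection. HMT at 20 nM; substrate b-H3K9 500 nM; cofactor SAM 20 uM; 2 h RT reaction; compounds tested as titrations in qHTS with 15 min preincubation.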
VDR inhibitor: Inhibitors of the vitamin D receptor (VDR): qHTS | Vitamin D3 receptor (Homo sapiens), P11473 | VDR-SRC2-3 peptide fluorescence polarization, 2 h | Potency, µM, inactives show max response, negative = inhibition, usual class: inhibitors | hit rate 0.93% among 400,000 | AID 504847, 2011; note: potency is the fitted concentration of half-maximal effect
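Signal is fluorescence polarization, reporting how far test compounds block the interaction of VDR with the SRC2-3 coregulator peptide after a 2 h room-temperature incubation.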
PLK1 PBD inh: qHTS for Inhibitors of PLK1-PDB (polo-like kinase 1 - polo-box domain): Primary Screen; Plk1 PBD binding of FITC phosphopeptide, fluorescence polarization; hit rate 2.8% among 360,000; Serine/threonine-protein kinase PLK1 (Homo sapiens), P53350; Potency, µM, without a hit: max response, negative = inhibition, actives largely listed as inhibitors; AID 720504, 2013; note: potency is the fitted concentration of half-maximal effect; series mostly up to about 57 µM; nearly all actives have a fitted effect of over 65% in size
Target sequence (P53350 whole entry, looked up, the tested form may be a part): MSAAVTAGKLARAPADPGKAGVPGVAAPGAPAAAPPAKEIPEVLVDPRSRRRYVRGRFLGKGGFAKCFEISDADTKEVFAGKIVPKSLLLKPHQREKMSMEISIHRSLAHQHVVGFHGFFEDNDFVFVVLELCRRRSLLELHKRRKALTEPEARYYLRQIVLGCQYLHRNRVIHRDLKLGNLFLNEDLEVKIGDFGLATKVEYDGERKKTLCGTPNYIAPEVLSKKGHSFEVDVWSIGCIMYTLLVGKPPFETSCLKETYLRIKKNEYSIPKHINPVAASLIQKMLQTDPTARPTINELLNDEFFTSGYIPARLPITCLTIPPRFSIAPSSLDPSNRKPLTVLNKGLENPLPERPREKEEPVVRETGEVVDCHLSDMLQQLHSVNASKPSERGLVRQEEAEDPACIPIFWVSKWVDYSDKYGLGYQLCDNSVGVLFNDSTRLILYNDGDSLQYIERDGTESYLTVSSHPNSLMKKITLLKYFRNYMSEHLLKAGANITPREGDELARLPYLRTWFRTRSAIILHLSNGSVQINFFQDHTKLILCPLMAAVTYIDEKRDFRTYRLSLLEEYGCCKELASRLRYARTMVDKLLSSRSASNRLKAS
Mm-Cpn inhibitor: Inhibitors of TCP-1 ring complex (TRiC) of Methanococcus maripaludis (MmCpn): qHTS | Chaperonin Mm-Cpn (Methanococcus maripaludis) | purified Mm-Cpn ATPase, ADP Transcreener TR-FRET | Potency, µM (titrated, usually from 76.9 µM), without a hit: at the top dose activity, negative = inhibition, hits mostly inhibitors | hit rate 0.031% among 330,000 | AID 504842, 2011; note: potency is the fitted concentration of half-maximal effect; nearly all actives have a fitted effect of over 80% in size
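Eu-cryptate anti-ADP/ADP-d2 competition gives a ratio inversely related to ADP. Enzyme at 25 nM was pre-exposed to compound for 10 min, then given 10 uM ATP for 30 min, 37°C throughout.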
CCT chaperon mod: High-Throughput Screening for Modulators of Cytosolic Chaperonin Activity. purified chaperonin ATPase assay, HTRF ADP detection, 30 min. activity change, % (concentration not given with the values), hits read low. hit rate 0.3% among 360,000; in the data active = activity change below about -30%
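Nucleotide hydrolysis assay: TRiC at 20–40 nM final (set by batch activity) with 10 uM ATP, 30 min at 37 °C, in presence of 76 uM compound. Detection by competitive ADP HTRF, 30 min ambient.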
* = called active by the depositor; ? = inconclusive; . = not tested or not shown; [ ] = dose if it differs, or a comment. Unless noted, calls come from the whole dose curve; as a rule, active = well fitted curve in the direction sought with a large enough effect; inconclusive = small, poorly fitted or top-dose-only effect, or another doubt; inactive = no such curve, though single readings can be large; an effect the other way counts as inactive or inconclusive. Unless noted, % is set by controls: 0 for no effect and ±100 for the full control effect.

SMILES | Sfp PPTase inh | G9a block | VDR inhibitor | PLK1 PBD inh | Mm-Cpn inhibitor | CCT chaperon mod
COc1ccc(Cl)cc1NC(=O)c1cc(-c2ccc3c(c2)OCO3)on1 | . | 5%[59 µM] | -7% | . | . | .
O=C(O)c1ccc(Sc2nnc(-c3cccc(Br)c3)o2)c([N+](=O)[O-])c1 | 0% | 50µM* | -7% | -21% | 0% | -1
O=C(O)CC(NS(=O)(=O)c1ccc(Br)cc1)c1ccco1 (configuration not stated) | 13% | 79µM* | 2% | -3% | 0% | -3
CCOC(=O)c1sc(=S)n(-c2ccc(C)cc2)c1N | 40µM* | 8.9µM* | ? | 11µM* | -2% | -2
COc1ccc2c(c1)CCCC2=O | . | . | -19% | -8% | . | -4
CCOC(=O)Cn1c(=O)n(CC2CCCO2)c2nc(-c3ccc(OCC)cc3)nc(C(N)=O)c21 (configuration not stated) | . | 0%[59 µM] | 14% | . | . | .
O=c1c(NCc2ccccc2Cl)nccn1-c1ccccc1 | . | -10%[59 µM] | 4% | . | . | .
O=C1OCCN/C1=C\C(=O)c1ccc(Cl)cc1 | 5% | 56µM* | 0% | -3% | 1% | -2
COC(=O)CCc1nc2ccccc2nc1OC | 12% | -4% | -17% | 1% | 3% | -2
CCN(c1cc(C)cc(C)c1)S(=O)(=O)c1nnc(NC(=O)c2ccccc2C)s1 | . | -25%[59 µM] | -5% | . | . | .
CC(C)(C)n1nc2c(c1NC(=O)Cc1ccc([N+](=O)[O-])cc1)CS(=O)(=O)C2 | 16% | 47% | 4% | -4% | -2% | -1
CCn1c(=O)c2sccc2n2c(CCCC(=O)N3CCN(c4ccc(F)cc4)CC3)nnc12 | . | -5%[59 µM] | -8% | . | . | .
CC(NCCCOc1cccc2ccccc12)c1ccccc1 (configuration not stated) | -22% | 11µM* | -16% | 6% | ? | 0
COC(=O)C1CCN(C(=O)COC(=O)C2CCN(S(=O)(=O)c3c(Cl)cccc3Cl)CC2)CC1 | . | ? | 4% | -11% | 2% | 0
CC(=O)Oc1ccc(N(C(C)=O)S(=O)(=O)c2cccs2)c2ccccc12 | 7% | 13µM* | 5% | -21% | -3% | 1
CCn1ncc(Br)c1C(=O)Nc1ccccc1OC | 8% | 6% | -12% | 21µM* | 0% | -35*
CCC(=O)Nc1nc2nc(-c3ccccc3)cc(=O)n2[nH]1 | 11% | 45µM* | -22% | -12% | 1% | -1
CN(C)c1nc(-c2ccoc2)nc2ccccc12 | 50µM* | . | ? | . | . | .
O=[N+]([O-])c1ccc(Cl)c(-c2ccc(/C=N/n3cnnc3)o2)c1 | -7% | 71µM* | -6% | -29% | 0% | -1
COc1cccc(C=NCCNC(=O)c2nonc2N)c1O | 45µM* | ? | ? | -7% | -1% | -2
CCCCCCn1cnc2c(oc3nc4c(cc32)CCCC4)c1=O | 6% | -10%[59 µM] | 39% | -16% | 2% | 1
Cc1cc(C(=O)NNc2ccc(F)cc2)no1 | 4% | 28µM* | -17% | -4% | -1% | 0
O=C(CSc1nc2ccc(NC(=O)C3CCCCC3)cc2s1)NCC1CCCO1 (configuration not stated) | 0% | 45µM* | -12% | 0% | -4% | 0
Fc1cnc(N2CCN(c3ccccc3)CC2)nc1N1CCN(c2ccccc2)CC1 | ? | 50µM* | -16% | -2% | 0% | 0
CC(=O)OCCCCCCCCCCC[N+]1(C)CCCCC1 | 4% | 45µM* | 3% | 1% | 0% | -2
SMILES | Sfp PPTase inh | G9a block | VDR inhibitor | PLK1 PBD inh | Mm-Cpn inhibitor | CCT chaperon mod
O=C(CCN1C(=O)C2CC=C(Cl)CC2C1=O)N1CCCCC1 (configuration not stated) | 89µM* | 11µM* | 2% | ? | 3% | 0
O=C(CCc1ccccc1)NCc1ccccc1 | 17% | 9% | 2% | -6% | 2% | 0
COc1ccccc1N1CCN(CCCNC(=O)c2cnn(-c3cccc(Cl)c3)c2C2CCN(C(=O)OC(C)(C)C)CC2)CC1 | . | ? | 5% | . | . | .
CCCn1c(SCC(=O)c2cc(C)ccc2C)n[nH]c1=O | -1% | 7.1µM* | -19% | -14% | 0% | 0
Cc1ccc(-c2nn(-c3cccc(F)c3)cc2CN(Cc2nccn2C)C(C)C)o1 | 40µM* | 10µM* | 14% | -12% | 1% | 0
CC(=O)Nc1ccc(NC(=O)CSc2nnc(C)c(=O)[nH]2)cc1 | -24% | 6% | 3% | -9% | -4% | 0
COc1cccc(-c2nc(Cn3c(=O)cc(C)c4c(C)nn(-c5ccccc5)c43)c(C)o2)c1OC | . | 3%[59 µM] | -11% | . | . | .
Cc1ccc(CCC(=O)NCc2ccccc2)o1 | 5% | 79µM* | -2% | -13% | 1% | -1
NC(=O)CN1CCN(S(=O)(=O)c2ccc(Br)cc2)CC1 | 12% | -26% | -18% | -27% | -9% | -7
COc1ccc(N2CCN(C(CNS(=O)(=O)c3ccccc3)c3ccccc3)CC2)cc1 (configuration not stated) | 3% | 14µM* | 3% | -6% | -1% | 0
CC1(C)CC=C(O[Si](C)(c2ccccc2)c2ccccc2)CC1 | 14% | . | 3% | . | . | .
O=C(O)CCN1C(=O)/C(=C2\C(=O)N(Cc3ccccc3Cl)c3ccccc32)SC1=S | -16% | ? | . | . | 1% | .
COc1cc(-c2nc(S(=O)(=O)c3ccc(C)cc3)c(N3CCOCC3)o2)cc(OC)c1OC | ? | ? | 79µM* | -14% | -2% | -3
CC(C)c1ccccc1NC(=O)COC(=O)Cc1cccc(C(F)(F)F)c1 | 7% | -10%[59 µM] | ? | 27µM* | 1% | 0
CCCCNC(=O)c1nn2c(C(F)(F)F)cc(-c3ccc(OC)cc3)nc2c1Br | 14% | 0%[59 µM] | -23% | 12µM* | -3% | -2
CCOC(=O)c1c(C)oc2c1c(C(c1cccnc1)N1CCN(C)CC1)c(O)c1ccccc12 (configuration not stated) | -26% | ? | . | . | 0% | .
Cc1ccc(CNc2ncnc3c2c(-c2ccccc2)cn3-c2ccccc2)cc1 | . | -4%[59 µM] | 17% | . | . | .
COc1ccc(NC(=O)CC2C(=O)N(c3ccc(C)cc3)C(=O)N2C2CCCC2)cc1 (configuration not stated) | . | -10%[59 µM] | 1% | . | . | .
Cc1sc2ncn(CC(=O)N(C)C3CCCCC3)c(=O)c2c1C | . | 40µM* | 8% | -3% | -7% | 0
C=CCn1c(SCc2ccccc2)nc2scc(-c3ccc(C)o3)c2c1=O | 28µM* | 71%[59 µM] | 5% | -9% | 2% | -2
COc1ccc(Cl)cc1C=CC=Nc1ccccc1O | . | . | 89µM* | -13% | . | 0
